Reference: the supplement of paper PMC11732987, “Enantioselective OTUD7B fragment discovery through chemoproteomics screening and high-throughput optimisation” (Communications Chemistry, 2025)

Tests used:
Assay in all cases: log2 ratio of Biotin-Ahx-Ub-VS probe labelling (fragment/DMSO); higher = less target engagement (more negative = stronger competition), active = hit call of the paper (q ≤ 0.05, log2 ratio ≤ -1)
Details in all cases: compound concentration: 200 uM; treatment time: 3 h
[1] = target: T1, USP42 (UniProt Q9H9J4)
T1 sequence (whole entry): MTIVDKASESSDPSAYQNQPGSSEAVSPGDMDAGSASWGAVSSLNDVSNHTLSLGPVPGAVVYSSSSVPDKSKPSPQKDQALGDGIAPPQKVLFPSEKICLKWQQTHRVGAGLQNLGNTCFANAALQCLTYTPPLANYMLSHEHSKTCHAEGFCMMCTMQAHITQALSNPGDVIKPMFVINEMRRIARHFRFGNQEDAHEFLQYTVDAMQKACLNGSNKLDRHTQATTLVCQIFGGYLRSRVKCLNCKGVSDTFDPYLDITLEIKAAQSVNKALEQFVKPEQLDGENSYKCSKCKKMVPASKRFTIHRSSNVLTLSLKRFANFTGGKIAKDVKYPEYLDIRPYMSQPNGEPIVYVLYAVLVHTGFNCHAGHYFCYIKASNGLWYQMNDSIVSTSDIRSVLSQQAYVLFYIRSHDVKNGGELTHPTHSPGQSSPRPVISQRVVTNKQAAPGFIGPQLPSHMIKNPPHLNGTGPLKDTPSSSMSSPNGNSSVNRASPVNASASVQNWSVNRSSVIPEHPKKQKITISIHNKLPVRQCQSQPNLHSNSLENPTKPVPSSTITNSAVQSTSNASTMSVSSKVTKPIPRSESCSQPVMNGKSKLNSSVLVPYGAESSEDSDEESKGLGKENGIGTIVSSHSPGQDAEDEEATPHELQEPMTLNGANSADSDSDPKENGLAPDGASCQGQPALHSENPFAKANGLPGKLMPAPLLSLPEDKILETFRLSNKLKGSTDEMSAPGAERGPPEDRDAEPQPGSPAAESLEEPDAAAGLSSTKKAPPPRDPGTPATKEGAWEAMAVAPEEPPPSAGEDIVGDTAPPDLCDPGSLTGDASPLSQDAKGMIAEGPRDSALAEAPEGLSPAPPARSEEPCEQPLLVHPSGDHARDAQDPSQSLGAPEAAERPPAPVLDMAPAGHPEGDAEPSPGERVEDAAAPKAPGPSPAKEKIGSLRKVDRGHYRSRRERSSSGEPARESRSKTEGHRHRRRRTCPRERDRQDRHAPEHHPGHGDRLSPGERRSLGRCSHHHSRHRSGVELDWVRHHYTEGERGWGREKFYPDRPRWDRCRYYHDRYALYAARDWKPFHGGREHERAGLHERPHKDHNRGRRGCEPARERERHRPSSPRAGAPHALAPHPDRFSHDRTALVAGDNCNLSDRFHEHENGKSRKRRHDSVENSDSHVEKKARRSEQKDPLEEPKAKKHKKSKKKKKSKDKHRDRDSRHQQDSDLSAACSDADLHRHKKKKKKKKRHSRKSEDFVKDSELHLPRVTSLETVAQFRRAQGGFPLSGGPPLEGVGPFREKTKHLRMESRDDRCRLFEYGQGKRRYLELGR
Procedure, shortened: (§1)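 Average log2 ratios of fragment over vehicle were obtained by unpaired t-test from global-median-normalised Spectronaut label-free quantities. Proteins with ≥2 unique peptides were included. HEK293T lysate (495 µg per sample) was treated in triplicate with fragment at 200 µM or vehicle for 3 h, then with Biotin-Ahx-Ub-VS at 0.5 µM final for 1 h, and labelled DUBs were NeutrAvidin-enriched and run by diaPASEF LC-MS/MS.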

[2] = target: USP46 (UniProt P62068)
Procedure, shortened: as §1

[3] = target: T2, USP47 (UniProt Q96K76)
T2 sequence (whole entry): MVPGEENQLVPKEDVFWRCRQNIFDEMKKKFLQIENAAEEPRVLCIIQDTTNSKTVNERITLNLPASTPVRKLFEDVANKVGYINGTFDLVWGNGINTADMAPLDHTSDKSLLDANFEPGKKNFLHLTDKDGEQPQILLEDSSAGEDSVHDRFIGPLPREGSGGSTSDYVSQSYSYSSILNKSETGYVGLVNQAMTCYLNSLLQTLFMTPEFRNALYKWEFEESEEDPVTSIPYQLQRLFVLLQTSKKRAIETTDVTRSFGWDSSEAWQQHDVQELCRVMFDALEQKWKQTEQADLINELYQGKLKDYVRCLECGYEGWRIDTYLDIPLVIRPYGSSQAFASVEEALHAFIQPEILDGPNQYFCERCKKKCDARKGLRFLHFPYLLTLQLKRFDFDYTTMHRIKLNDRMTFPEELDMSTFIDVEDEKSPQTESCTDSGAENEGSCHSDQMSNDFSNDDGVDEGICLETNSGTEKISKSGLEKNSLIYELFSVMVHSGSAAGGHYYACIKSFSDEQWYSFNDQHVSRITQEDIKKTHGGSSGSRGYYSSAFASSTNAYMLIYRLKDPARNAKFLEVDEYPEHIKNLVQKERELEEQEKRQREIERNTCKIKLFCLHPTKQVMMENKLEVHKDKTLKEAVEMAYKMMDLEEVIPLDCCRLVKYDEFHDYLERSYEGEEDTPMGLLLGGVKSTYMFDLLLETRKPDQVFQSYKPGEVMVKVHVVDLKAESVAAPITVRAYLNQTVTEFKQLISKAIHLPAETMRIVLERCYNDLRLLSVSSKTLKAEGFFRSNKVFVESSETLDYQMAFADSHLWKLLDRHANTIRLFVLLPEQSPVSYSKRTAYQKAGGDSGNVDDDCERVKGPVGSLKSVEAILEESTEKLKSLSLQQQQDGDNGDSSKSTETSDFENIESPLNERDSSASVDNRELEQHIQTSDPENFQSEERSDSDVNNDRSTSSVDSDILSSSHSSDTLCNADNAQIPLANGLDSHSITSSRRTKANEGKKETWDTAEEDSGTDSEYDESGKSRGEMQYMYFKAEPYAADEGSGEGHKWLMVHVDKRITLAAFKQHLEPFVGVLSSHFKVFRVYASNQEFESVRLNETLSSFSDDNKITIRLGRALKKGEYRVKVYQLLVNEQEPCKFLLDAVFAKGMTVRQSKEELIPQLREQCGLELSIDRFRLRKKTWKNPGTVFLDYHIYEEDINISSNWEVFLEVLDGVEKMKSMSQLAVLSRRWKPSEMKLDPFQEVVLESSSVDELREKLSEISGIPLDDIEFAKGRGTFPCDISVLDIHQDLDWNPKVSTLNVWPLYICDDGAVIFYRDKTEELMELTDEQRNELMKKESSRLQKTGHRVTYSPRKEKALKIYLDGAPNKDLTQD
Procedure, shortened: as §1

[4] = target: T3, USP48 (UniProt Q86UV5)
T3 sequence (whole entry): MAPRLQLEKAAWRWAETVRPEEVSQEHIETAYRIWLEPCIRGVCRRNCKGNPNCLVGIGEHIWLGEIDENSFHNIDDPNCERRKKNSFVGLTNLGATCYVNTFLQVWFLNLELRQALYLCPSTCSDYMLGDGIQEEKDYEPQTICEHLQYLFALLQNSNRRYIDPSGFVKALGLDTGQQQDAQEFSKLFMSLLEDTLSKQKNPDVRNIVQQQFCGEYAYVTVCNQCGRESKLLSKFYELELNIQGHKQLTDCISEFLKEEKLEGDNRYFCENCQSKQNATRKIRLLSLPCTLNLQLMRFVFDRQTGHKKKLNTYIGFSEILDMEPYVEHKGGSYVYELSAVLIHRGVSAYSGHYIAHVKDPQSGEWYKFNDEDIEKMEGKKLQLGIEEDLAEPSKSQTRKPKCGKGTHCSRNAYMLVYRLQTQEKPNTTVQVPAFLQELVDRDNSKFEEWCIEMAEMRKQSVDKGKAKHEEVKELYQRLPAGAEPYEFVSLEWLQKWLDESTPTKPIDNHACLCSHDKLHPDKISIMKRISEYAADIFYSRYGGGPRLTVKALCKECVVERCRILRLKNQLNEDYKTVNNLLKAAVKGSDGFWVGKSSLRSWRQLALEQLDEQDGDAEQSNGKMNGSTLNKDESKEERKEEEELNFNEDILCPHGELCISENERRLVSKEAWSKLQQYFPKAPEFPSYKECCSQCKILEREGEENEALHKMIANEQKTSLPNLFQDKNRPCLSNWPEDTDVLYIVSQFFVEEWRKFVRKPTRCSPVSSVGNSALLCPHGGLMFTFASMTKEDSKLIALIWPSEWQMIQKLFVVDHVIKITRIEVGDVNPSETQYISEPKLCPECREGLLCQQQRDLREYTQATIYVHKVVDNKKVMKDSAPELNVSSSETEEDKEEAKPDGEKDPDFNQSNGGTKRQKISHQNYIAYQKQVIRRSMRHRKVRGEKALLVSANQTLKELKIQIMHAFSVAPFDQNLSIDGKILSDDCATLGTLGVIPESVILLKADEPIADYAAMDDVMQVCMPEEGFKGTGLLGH
Procedure, shortened: as §1

[5] = target: T4, USP5 (UniProt P45974)
T4 sequence (whole entry): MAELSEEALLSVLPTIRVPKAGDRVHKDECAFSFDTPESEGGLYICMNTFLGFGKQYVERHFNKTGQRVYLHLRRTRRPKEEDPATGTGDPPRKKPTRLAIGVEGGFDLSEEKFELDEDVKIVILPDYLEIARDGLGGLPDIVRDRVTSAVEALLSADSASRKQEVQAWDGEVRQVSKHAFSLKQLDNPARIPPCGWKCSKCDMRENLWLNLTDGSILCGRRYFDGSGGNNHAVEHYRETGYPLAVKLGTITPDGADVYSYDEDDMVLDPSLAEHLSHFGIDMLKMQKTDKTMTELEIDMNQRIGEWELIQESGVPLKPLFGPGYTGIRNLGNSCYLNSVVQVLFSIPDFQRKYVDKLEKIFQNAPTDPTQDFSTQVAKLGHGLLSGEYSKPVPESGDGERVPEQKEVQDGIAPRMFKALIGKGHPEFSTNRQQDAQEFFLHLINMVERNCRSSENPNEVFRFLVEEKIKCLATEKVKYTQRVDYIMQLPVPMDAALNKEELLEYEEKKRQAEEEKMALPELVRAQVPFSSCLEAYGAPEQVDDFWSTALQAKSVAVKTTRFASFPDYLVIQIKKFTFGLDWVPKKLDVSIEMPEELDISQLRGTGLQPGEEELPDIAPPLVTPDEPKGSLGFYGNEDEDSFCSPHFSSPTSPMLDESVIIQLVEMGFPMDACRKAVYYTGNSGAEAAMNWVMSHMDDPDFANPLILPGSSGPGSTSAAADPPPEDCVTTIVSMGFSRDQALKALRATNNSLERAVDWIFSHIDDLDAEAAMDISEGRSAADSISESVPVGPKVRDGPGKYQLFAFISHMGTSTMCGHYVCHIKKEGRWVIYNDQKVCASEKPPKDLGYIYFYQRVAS
Procedure, shortened: as §1

[6] = target: USP54 (UniProt Q70EL1)
Procedure, shortened: as §1

[7] = target: USP7 (UniProt Q93009)
Procedure, shortened: as §1

[8] = target: T5, USP8 (UniProt P40818)
T5 sequence (whole entry): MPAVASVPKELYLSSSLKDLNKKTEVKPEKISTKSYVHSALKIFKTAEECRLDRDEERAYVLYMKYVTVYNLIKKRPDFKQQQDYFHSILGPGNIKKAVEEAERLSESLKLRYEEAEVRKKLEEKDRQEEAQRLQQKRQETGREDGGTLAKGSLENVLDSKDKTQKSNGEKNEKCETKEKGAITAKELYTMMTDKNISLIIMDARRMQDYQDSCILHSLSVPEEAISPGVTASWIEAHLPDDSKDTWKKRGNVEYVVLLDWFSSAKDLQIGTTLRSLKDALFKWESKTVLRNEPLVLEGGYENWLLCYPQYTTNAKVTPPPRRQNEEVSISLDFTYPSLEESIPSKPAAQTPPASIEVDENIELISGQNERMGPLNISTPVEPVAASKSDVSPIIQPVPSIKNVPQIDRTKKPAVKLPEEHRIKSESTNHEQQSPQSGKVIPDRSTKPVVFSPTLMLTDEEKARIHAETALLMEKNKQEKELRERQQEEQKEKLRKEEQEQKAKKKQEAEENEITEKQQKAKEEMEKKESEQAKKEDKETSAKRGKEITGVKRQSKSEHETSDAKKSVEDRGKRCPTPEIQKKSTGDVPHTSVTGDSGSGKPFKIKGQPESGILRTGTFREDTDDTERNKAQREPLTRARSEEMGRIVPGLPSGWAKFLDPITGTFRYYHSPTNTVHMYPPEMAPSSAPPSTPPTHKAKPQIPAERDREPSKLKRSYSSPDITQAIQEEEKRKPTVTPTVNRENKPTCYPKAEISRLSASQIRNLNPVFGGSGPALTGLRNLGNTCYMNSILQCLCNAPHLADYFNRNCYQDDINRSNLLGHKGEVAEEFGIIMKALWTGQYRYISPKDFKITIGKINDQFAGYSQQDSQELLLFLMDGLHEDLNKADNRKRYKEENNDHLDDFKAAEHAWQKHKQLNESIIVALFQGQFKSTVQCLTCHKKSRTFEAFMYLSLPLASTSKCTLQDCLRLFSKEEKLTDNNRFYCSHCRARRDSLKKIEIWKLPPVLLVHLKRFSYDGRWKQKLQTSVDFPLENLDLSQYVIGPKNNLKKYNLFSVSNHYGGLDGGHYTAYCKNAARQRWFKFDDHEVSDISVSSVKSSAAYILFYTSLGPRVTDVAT
Procedure, shortened: as §1

[9] = target: USP9X (UniProt Q93008)
Procedure, shortened: as §1

[10] = target: UniProt O00487
Procedure, shortened: as §1

Measured: log2 ratio of Biotin-Ahx-Ub-VS probe labelling

Sequence of USP9X (Q93008 whole entry): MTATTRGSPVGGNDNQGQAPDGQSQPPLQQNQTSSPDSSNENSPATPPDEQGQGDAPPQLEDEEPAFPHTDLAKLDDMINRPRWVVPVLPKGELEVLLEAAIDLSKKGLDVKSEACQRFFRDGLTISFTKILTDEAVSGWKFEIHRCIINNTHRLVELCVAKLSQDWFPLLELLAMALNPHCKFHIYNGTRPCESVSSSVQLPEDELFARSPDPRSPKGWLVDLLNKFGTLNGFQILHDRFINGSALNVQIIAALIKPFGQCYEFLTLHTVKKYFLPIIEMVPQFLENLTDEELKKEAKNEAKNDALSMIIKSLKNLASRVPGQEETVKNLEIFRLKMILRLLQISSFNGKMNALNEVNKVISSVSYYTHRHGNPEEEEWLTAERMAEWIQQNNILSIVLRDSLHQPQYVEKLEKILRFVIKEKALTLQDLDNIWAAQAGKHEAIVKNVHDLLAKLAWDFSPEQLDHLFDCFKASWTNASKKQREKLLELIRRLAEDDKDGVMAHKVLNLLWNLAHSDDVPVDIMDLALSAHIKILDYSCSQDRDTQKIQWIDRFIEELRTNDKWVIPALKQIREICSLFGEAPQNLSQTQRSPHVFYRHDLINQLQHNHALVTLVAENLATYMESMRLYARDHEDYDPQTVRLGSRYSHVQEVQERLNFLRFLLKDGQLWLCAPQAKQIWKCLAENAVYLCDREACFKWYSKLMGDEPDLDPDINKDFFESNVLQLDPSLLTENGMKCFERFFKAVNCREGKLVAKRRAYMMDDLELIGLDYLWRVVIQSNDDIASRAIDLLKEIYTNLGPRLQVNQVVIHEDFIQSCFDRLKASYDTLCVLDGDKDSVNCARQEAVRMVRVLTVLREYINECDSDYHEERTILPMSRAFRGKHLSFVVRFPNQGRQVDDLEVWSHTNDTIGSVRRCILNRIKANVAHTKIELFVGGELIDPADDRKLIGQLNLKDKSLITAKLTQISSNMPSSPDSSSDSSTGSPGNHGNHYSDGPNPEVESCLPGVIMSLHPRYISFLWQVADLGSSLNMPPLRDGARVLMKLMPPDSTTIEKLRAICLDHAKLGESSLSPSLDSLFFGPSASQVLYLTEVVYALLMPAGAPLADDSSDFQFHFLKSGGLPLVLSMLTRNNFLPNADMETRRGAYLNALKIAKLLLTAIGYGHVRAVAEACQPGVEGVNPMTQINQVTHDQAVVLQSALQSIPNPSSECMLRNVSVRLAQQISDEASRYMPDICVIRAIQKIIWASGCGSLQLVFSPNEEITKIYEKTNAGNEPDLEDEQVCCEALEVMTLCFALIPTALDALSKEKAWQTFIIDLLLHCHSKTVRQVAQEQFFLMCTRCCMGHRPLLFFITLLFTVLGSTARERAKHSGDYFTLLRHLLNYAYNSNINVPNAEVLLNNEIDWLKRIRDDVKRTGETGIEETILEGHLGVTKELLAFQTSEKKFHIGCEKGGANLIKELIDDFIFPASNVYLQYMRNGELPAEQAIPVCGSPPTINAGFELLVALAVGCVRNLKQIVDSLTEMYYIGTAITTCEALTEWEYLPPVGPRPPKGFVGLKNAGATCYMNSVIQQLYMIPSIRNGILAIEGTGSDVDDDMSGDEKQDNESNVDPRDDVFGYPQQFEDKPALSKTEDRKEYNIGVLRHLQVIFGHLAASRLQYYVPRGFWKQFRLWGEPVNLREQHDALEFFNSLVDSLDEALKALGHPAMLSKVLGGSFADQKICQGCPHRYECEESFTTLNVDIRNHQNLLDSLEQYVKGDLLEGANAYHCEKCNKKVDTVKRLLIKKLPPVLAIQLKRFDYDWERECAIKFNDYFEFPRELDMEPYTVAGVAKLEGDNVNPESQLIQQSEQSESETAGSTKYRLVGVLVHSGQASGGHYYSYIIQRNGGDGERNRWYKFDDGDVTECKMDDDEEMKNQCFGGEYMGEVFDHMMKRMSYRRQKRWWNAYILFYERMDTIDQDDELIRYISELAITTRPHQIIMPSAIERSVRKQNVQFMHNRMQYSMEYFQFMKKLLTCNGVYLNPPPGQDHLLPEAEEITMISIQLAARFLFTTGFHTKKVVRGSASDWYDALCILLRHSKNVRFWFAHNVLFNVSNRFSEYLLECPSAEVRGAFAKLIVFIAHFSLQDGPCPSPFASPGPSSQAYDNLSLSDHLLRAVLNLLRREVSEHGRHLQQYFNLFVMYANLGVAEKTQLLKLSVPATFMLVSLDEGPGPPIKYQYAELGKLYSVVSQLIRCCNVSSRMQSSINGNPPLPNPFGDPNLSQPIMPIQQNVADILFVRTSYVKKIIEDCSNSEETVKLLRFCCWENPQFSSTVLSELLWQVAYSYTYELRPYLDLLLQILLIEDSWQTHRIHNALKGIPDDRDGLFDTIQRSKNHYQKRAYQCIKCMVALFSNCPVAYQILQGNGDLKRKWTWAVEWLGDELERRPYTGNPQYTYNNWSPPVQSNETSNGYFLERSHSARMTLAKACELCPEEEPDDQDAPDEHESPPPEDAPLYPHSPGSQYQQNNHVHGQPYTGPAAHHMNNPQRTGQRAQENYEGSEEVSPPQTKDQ
Sequence of UniProt O00487 (O00487 whole entry): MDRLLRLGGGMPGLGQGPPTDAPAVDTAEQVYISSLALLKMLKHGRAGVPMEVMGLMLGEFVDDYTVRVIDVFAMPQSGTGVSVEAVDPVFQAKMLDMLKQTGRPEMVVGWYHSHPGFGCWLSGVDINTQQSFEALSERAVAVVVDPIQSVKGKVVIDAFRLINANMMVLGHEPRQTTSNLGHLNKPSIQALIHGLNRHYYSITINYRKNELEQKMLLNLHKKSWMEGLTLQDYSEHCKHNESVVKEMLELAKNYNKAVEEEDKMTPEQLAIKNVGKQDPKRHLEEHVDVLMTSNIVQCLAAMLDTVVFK
Sequence of USP7 (Q93009 whole entry, looked up): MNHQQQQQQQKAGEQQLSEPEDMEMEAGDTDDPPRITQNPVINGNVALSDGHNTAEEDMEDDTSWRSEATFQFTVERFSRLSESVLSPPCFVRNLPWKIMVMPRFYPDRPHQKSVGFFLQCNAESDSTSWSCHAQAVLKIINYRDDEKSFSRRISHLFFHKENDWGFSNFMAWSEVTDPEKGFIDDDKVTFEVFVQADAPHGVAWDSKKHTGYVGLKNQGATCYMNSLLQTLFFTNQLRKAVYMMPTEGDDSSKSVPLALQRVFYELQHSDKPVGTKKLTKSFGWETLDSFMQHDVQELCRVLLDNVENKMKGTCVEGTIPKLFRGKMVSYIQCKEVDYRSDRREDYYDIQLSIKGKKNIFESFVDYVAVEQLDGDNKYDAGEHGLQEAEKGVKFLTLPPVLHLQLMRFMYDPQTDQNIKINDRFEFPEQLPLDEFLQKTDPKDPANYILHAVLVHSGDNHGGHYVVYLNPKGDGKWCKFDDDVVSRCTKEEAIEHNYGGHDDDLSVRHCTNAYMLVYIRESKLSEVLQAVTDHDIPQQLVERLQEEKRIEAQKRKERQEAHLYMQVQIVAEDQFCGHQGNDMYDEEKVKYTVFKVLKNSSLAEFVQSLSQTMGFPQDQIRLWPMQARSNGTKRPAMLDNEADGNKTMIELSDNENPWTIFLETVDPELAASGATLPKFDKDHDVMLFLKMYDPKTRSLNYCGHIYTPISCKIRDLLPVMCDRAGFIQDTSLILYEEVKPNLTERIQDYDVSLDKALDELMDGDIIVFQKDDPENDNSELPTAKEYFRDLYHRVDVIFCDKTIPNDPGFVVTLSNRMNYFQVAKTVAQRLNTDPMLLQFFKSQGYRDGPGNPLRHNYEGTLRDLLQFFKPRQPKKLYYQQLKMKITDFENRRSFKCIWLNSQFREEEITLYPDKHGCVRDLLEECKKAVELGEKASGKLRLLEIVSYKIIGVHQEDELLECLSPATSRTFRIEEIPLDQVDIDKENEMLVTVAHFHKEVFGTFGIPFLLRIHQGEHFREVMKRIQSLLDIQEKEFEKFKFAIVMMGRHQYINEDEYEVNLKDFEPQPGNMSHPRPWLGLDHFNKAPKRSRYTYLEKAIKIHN
Sequence of USP46 (P62068 whole entry): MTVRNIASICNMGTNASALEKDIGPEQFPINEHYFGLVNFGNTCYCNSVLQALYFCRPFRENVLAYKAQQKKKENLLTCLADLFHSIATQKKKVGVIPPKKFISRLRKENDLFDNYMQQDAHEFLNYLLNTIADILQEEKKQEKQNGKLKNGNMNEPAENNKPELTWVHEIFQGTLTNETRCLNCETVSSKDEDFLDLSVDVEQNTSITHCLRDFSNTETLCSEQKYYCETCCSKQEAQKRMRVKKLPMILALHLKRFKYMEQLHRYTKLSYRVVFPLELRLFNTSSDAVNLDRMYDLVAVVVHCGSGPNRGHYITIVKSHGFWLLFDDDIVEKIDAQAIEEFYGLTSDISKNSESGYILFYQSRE

COCC1C=CCCN1C(=O)CCl (stereo not given)
inactive: [1] -0.485 | [2] 0.0708 | [3] -0.789 | [4] -0.152 | [5] 0.0548 | [6] 0.237 | [7] -0.21 | [8] -0.0182 | [9] -0.16 | [10] -0.0987
